From PubChem BioAssay
Unmarked numbers belong to inactive results. Active and inactive are the calls of the source.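 The calls were made as follows: active = normalized viability below 100% at a tested concentration; inactive = the rest.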

assay: drug combination growth inhibition, ovarian cancer – cell-based, oncology-focused library, rucaparib conditional, profiling panel (AID 1508598); conditions: patient-derived ovarian cancer cells, CellTiter-Glo viability, 144 h; at 1.25 µM; OCI-P5x cells; without rucaparib; hits give low values

SMILES | viability
N#CCNC(=O)c1ccc(-c2ccnc(Nc3ccc(N4CCOCC4)cc3)n2)cc1 | 84.9% (active)
Nc1nc(Nc2ccc(S(N)(=O)=O)cc2)nn1C(=O)c1c(F)cccc1F | 69.8% (active)
O=C(Nc1ccccc1-c1cn2c(CN3CCNCC3)csc2n1)c1cnc2ccccc2n1 | 89.6% (active)
COc1ccc(-c2ccc3c(N4CCOCC4)nc(N4C[C@@H](C)O[C@@H](C)C4)nc3n2)cc1CO | 91.3% (active)
CC1(C)CNc2cc(NC(=O)c3cccnc3NCc3ccncc3)ccc21 | 98.9% (active)
COc1cc2nccc(Oc3ccc(NC(=O)Nc4cc(C)on4)c(Cl)c3)c2cc1OC | 86.1% (active)
N#Cc1c(NC(=O)c2cccc3ccccc23)sc2c1CCCC2 | 34.2% (active)
COc1ccc(-c2ccc3c(N4CCOC[C@@H]4C)nc(N4CCOC[C@@H]4C)nc3n2)cc1CO | 22.6% (active)
Cc1cnc(NC(=O)Nc2cc(Br)c(C)cc2OC[C@@H]2CNCCO2)cn1 | 85.9% (active)
COC(=O)c1ccc2c(C(=Nc3ccc(N(C)C(=O)CN4CCN(C)CC4)cc3)c3ccccc3)c(O)[nH]c2c1 | 73.9% (active)
Cc1ccc(F)c(NC(=O)Nc2ccc(-c3cccc4[nH]nc(N)c34)cc2)c1 | 87.8% (active)

same assay, conditions: patient-derived ovarian cancer cells, CellTiter-Glo viability, 144 h; at 5 µM; OCI-C5x cells; with rucaparib 10 µM; hits give low values; 100% = cells with rucaparib alone

SMILES | viability
N#CCNC(=O)c1ccc(-c2ccnc(Nc3ccc(N4CCOCC4)cc3)n2)cc1 | 78.5% (active)
Nc1nc(Nc2ccc(S(N)(=O)=O)cc2)nn1C(=O)c1c(F)cccc1F | 13.2% (active)
O=C(Nc1ccccc1-c1cn2c(CN3CCNCC3)csc2n1)c1cnc2ccccc2n1 | 1.3% (active)
COc1ccc(-c2ccc3c(N4CCOCC4)nc(N4C[C@@H](C)O[C@@H](C)C4)nc3n2)cc1CO | 133%
CC1(C)CNc2cc(NC(=O)c3cccnc3NCc3ccncc3)ccc21 | 137%
COc1cc2nccc(Oc3ccc(NC(=O)Nc4cc(C)on4)c(Cl)c3)c2cc1OC | 150%
N#Cc1c(NC(=O)c2cccc3ccccc23)sc2c1CCCC2 | 49.6% (active)
COc1ccc(-c2ccc3c(N4CCOC[C@@H]4C)nc(N4CCOC[C@@H]4C)nc3n2)cc1CO | 48% (active)
Cc1cnc(NC(=O)Nc2cc(Br)c(C)cc2OC[C@@H]2CNCCO2)cn1 | 3.26% (active)
COC(=O)c1ccc2c(C(=Nc3ccc(N(C)C(=O)CN4CCN(C)CC4)cc3)c3ccccc3)c(O)[nH]c2c1 | 124%
Cc1ccc(F)c(NC(=O)Nc2ccc(-c3cccc4[nH]nc(N)c34)cc2)c1 | 83.6% (active)
